Screens as filed in PubChem.
Most compounds without a hit are left out; they make up all but 3.5% or so of the library.
Mcl-1 Bim block: disrupts Bim peptide binding to human Mcl-1 | hit rate 0.1% among 190,000 | Q07820 | Bead-based flow cytometry, Bim peptide-Mcl-1 binding | inhibition, % at 10 µM; in the data active means inhibition above about 40%;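 further: 0% = no compound tracer wells and 100% = peptide blocker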
Target sequence (Q07820 whole entry, looked up): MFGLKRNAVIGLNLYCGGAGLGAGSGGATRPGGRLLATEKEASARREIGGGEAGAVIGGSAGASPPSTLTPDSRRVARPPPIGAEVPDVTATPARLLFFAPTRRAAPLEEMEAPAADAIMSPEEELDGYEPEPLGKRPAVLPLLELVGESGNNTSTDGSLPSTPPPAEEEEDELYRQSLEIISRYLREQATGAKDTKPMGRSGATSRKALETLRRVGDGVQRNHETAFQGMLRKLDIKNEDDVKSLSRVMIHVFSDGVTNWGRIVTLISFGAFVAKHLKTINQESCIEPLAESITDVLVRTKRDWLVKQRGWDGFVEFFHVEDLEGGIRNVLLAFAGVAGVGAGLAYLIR
Mcl1-Bid inh: disrupts binding of human Mcl-1 to Bid peptide; Q07820; TR-FRET Mcl-1/Bid-Dy647 peptide binding, 1536-well; inhibition, % at 21.7 µM; hit rate 0.97% among 220,000;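 active means compounds that cut the binding signal by more than half at the single screening dose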;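 further: His-tagged Mcl-1 with europium anti-His antibody binding Bid BH3 peptide; 0% = Mcl-1 plus peptide wells and 100% = peptide-only wells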
eIF4E-4G inh: blocks eIF4E binding to eIF4G | inhibition, % at 21.7 µM | TR-FRET eIF4E-eIF4GI(517-606) binding, 2 h | hit rate 0.37% among 220,000 | AID 782 | P63073+Q04637;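 active means inhibition above about 30%, limit read from the data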;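 further: 0% = full FRET control wells and 100% = background wells lacking eIF4GI fragment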
Hck-Nef inh: inhibitors of human Hck kinase activated by Nef; P08631; Recombinant Hck-YEEI plus Nef, Z-Lyte FRET kinase assay; inhibition, % at 20 µM; hit rate 0.68% among 220,000;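 active means Hck-Nef kinase inhibition above about 50%, limit read from the data; inactive means inhibition below that limit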;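 further: 0% = DMSO with Hck plus Nef and 100% = Hck alone without Nef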
14-3-3 Bad inh: disrupts binding of bovine 14-3-3 zeta to phospho-Bad peptide. P63103. AID 781. hit rate 0.71% among 220,000. TR-FRET 14-3-3zeta/Dy647-pBad peptide displacement, 1 h. inhibition, % at 21.7 µM;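 active means inhibition above about 70%, limit read from the data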;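 further: 0% = full 14-3-3 plus peptide FRET controls and 100% = background without 14-3-3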
Target sequence (P63103 whole entry, looked up): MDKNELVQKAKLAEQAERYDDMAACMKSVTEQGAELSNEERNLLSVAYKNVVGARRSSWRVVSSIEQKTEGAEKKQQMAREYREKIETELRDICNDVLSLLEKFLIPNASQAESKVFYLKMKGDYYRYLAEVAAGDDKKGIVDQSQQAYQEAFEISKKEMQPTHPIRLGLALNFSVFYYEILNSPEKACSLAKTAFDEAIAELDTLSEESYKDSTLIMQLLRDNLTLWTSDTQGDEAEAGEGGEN
Mcl1 Noxa PPI: Mcl-1/Noxa interaction inhibition; Q07820; TR-FRET Mcl-1/Noxa peptide binding, 2 h; inhibition, % at 21.7 µM; hit rate 1.5% among 220,000;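 active means compounds that cut the protein-peptide binding signal by more than 50% relative to plate controls in a single-dose test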;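 further: His-tagged Mcl-1 with rhodamine Noxa BH3 peptide and terbium anti-His antibody; 0% = Mcl-1 plus Noxa peptide wells and 100% = peptide-only wells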
* marks the source's active call; other numbers are inactive results; x = no result given; [ ] = another dose, or the depositor's remark.

SMILES	Mcl-1 Bim block	Mcl1-Bid inh	eIF4E-4G inh	Hck-Nef inh	14-3-3 Bad inh	Mcl1 Noxa PPI
Fc1ccc(Cn2nnnc2CN2CCN(C3CCCC3)CC2)cc1	-3	24	-10	-1	78*	23
C=CCn1c(SCC(=O)Nc2sccc2C(N)=O)nc2ccccc2c1=O	-2	2	7	-21	-3	7
Fc1cccc(CSc2ccc3nnc(-c4cccnc4)n3n2)c1	2	3	-4	21	-6	16
CC(C)NC(=O)C(=O)NCCN1CCN(C(=O)c2ccc(C(C)(C)C)cc2)CC1	-1	-27	1	-7	-2	14
CC(C)Sc1nc(-c2cccs2)nc2c1c(=O)n(C)c(=O)n2C	1	5	0	53*	-4	12
CCn1c(C)c(C(C)=O)c(N2CCN(C(=O)c3ccco3)CC2)nc1=S	-2	-33	71*	0	43	-13
COc1ccccc1NC(=O)Cn1cnc2sc(C)c(S(=O)(=O)N3CCCCC3)c2c1=O	0	2	-2	-3	2	20
COC(=O)c1c(C)[nH]c(C)c1C(C)=O	x	71*	2	9	-13	5
NNc1nc2c(-c3ccc(F)cc3)nnn2c2ccccc12	6	-23	2	-3	17	69*
CCC(c1nnnn1Cc1ccc(F)cc1)N1CCN(C2CCCCC2)CC1 (stereo not drawn)	0	-7	5	0	48	13
O=C(/C=C/c1ccco1)NCC1OCCc2ccccc21 (stereo not drawn)	x	-53	20	45	32	62*
COc1cccc(-n2nc(C(C)=O)c(C#N)c2-c2ccco2)c1	0	0	6	1	8	13
CCOC(=O)N1CCN(c2cc(=O)n(-c3cccc(C)c3)c(=O)[nH]2)CC1	-1	-47	0	25	-3	7
COc1ccc(C)cc1NC(=O)C1CCN(C(=O)Cc2ccccc2)CC1	-1	-17	-3	16	-4	-6
COc1cccc(/C(C#N)=C/c2c(-c3ccc(Cl)cc3)nc3c(C)cccn23)c1	0	-26	8	-1	71*	-7
CCNC(=S)N/N=C1\C(=O)c2cccc3cccc1c23	3	-34	-20	25	-10	-5
Cc1nc2cc(-c3ccsc3-n3c(C)ccc3C)[nH]n2c(=O)c1Cl	1	-37	1	1	8	61*
Cc1ccc(S(=O)(=O)Nc2ccnc3ccccc23)cc1	0	63*	4	-1	11	-2
CCn1c(C)nc2cc(C(=O)n3cc(C(=O)c4ccccc4O)cn3)ccc21	0	-16	1	89*	-3	2
COc1ccc(N2C(=O)CC(NC34CC5CC(CC(C5)C3)C4)C2=O)c(OC)c1 (stereo not drawn)	1	57*	1	0	3	33
O=C(COC(=O)c1ccc(OC(F)F)cc1)NCCCN1CCCC1=O	x	16	4	-1	-6	2
Cc1ccc2[nH]c(=O)c(C3C(C#N)=C(N)Oc4c3ccc3cccnc43)cc2c1 (stereo not drawn)	0	60*	8	0	44	33
Cc1ccccc1NS(=O)(=O)c1ccc(OCC(=O)NCc2ccccn2)cc1	0	-17	3	0	-3	6
C=CCn1c(SCC(=O)O)nnc1-c1ccc(C(C)(C)C)cc1	-4	-5	2	-1	-4	19
N#C/C(=C\c1ccco1)C(=O)Nn1cnnc1	10	-14	-2	19	5	0
SMILES	Mcl-1 Bim block	Mcl1-Bid inh	eIF4E-4G inh	Hck-Nef inh	14-3-3 Bad inh	Mcl1 Noxa PPI
Cc1ccc(NC(=O)C(=O)NCc2ccc(/C=C(/C#N)C(=O)NCc3cccnc3)o2)cc1C	-1	95*	-5	4	1	17
O=C1c2ccccc2C(=O)N1CN(C(=O)COc1ccc(Cl)cc1Cl)c1cccc(F)c1	92*	-13	-1	3	-2	6
COC(=O)CCC(=O)OC1(C)C(=O)C2=CN(C(CO)CO)C(c3ccc(OC)cc3)=CC2=C(Br)C1=O (stereo not drawn)	x	-58	-3	8	-8	19
CCCCC(=O)Nc1ccc2oc(-c3cccnc3)nc2c1	4	x	x	1	x	x
CCOC(=O)c1c(OCC)[nH]c2c1cc(O)c1ccccc12	8	-23	5	3	3	75*
CSc1cccc(NC(=O)c2c(Cl)cnn2C)c1	-3	-6	3	4	26	-3
O=C(Cn1c(C(F)(F)F)nc2ccccc21)c1ccc(F)cc1	2	101*	2	0	-3	14
COc1ccc(C2Nc3ccccc3C(=O)N2O)cc1OC (stereo not drawn)	-3	93*	-10	0	-6	-1
COc1cccc(N2CCN(C3C4CC5CC(C4)CC3C5)CC2)c1 (stereo not drawn)	2	13	1	-15	88*	20
O=C1N/C(=N/NC(=O)c2cccc3ccccc23)S/C1=C\c1ccccc1OCc1ccccc1	-1	57*	-4	8	-8	19
CCC(C)NC(=O)CCSc1ccc(C)cc1 (stereo not drawn)	0	-21	0	-1	0	6
CCN1C(=O)/C(=C\c2nc3ccccc3c(=O)n2-c2ccccc2)c2ccccc21	-5	45	-6	4	78*[fluorescence artefact?]	27
N#CCCn1cc(/C=C/C(=O)O)c(-c2ccc(F)cc2)n1	2	-14	6	24	-13	-2
COc1ccc(C2/C=C\CN(C(=O)c3ccccc3)[C@H](Cc3ccccc3)C(=O)N2Cc2ccc(F)cc2)cc1 (stereo partly drawn)	x	-45	60*	22	-5	-12
O=C(Cc1ccccc1)NC1c2ccccc2-c2ccccc21	9	-3	0	1	11	16
COc1ccc(S(=O)(=O)N2CCOCC2)cc1NC(=O)c1cccc2c(=O)c(C)c(-c3ccccc3)oc12	-3	-27	2	3	-27	-118
CCOc1cc(/C=C2\NC(=S)N(c3c(C)n(C)n(-c4ccccc4)c3=O)C2=O)ccc1O	-1	-72	-13	-1	-8	13
O=C(O)[C@H]1CCCC[C@H]1C(=O)NCCc1ccccc1	0	-1	-3	-2	-9	-5
Cc1ccc2c(c1)C=CC(C)(C)S2(=O)=O	0	-7	16	6	-7	1
O=C(O)CCCC(=O)NCc1ccccn1	1	-3	1	0	-16	7
CCOC(=O)CSc1nc(N)c(C(=O)Nc2ccc(N(C)C)cc2)s1	-6	-50	0	1	-3	90*
